High-throughput results: PubChem, National Center for Advancing Translational Sciences (NCATS)
Hits are enriched below; roughly 21% of the tested compounds scored in any of these assays.
NS1 function inh: inhibitors of influenza NS1 protein function | AID 2326 | 0.4% of 270,000 active | Potency, µM (top dose mostly 46.1 µM), inactives show at the top dose activity, positive = more growth; also: potency is read from the fitted curve at half-maximal effect; actives are rising curves; nearly all actives have a fitted effect of over 50% in size
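Read-out: OD600 growth recovery of NS1-expressing budding yeast. Cells grown overnight at 30C in -URA glucose medium, washed, resuspended and diluted 1:100 in 2% galactose assay medium, pH 6.0. Same strain lacking NS1 served as positive control.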
Pf growth 48h: inhibits P. falciparum growth in the first generation, 48 h; AID 504832; P. falciparum luciferase growth in erythrocytes, 48 h; Potency, µM (doses to about 28.7 µM), for inactives: at the highest dose activity change, negative = inhibition, actives largely listed as inhibitors; 5.9% of 310,000 active; active = well fitted inhibition curve with a large enough effect; inconclusive = small, poorly fitted or top-dose-only effect, or another doubt; inactive = no such curve, though single readings can be large or run the other way; also: potency is read from the fitted curve at half-maximal effect; % is scaled to controls: 0 for no effect and ±100 for the full control effect
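Luciferase-expressing P. falciparum in infected erythrocytes (2% hematocrit, 0.1% parasitemia final) in RPMI 1640/0.5% Albumax were exposed to compound for 48 hours at 37 C, 5% CO2; growth read as luminescence.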
SARS PLP yeast: blocks SARS-CoV papain-like protease in a yeast assay; S. cerevisiae expressing SARS-CoV PLpro, growth rescue; Potency, µM (titrated, usually from 32.9 µM), for the others: at the top dose activity, positive = growth rescue, usual class: activators; 0.19% of 330,000 active; also: potency is read from the fitted curve at half-maximal effect; 0% is about no effect; nearly all actives have a fitted effect of over 55% in size
Shiga toxin inh: inhibitors of Shiga toxin in Vero cells | 9.2% of 290,000 active | AID 2315 | inhibition, % at 38.7 µM | Vero cells, Shiga toxin protein synthesis inhibition reporter; in the data active = inhibition mostly above about 28%, no sharp cut-off; inactive = mostly below about 43%; also: 0% is about no effect
CHX counter: counter-screen for Shiga toxin inhibitors: cycloheximide protein synthesis inhibition; max response, %; AID 2314; cell reporter, cycloheximide protein synthesis inhibition counterscreen; 12% of 300,000 active; in the data active = max response mostly above about 13%, no sharp cut-off; inactive = mostly below about 14%; also: read at 38.3 µM for the half of the compounds with a filed dose; 0% is about no effect
Pf growth 96h: P. falciparum growth inhibition at 96 hours. P. falciparum luciferase reporter growth, 96 h. Potency, µM (doses to about 28.7 µM), inactives show at the highest dose activity change, negative = inhibition, usual class: inhibitors. 6.9% of 320,000 active; active = well fitted inhibition curve with a large enough effect; inconclusive = small, poorly fitted or top-dose-only effect, or another doubt; inactive = no such curve, though single readings can be large or run the other way; also: potency is read from the fitted curve at half-maximal effect; % is scaled to controls: 0 for no effect and ±100 for the full control effect
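Plates of compound plus infected erythrocytes (2% hematocrit, 0.05% parasitemia final) incubate 96 hours, 37 C, 5% CO2. Detection reagent added; reduced luminescence from the parasites' luciferase reporter flags inhibition.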
* = called active by the depositor; i = inactive; ? = inconclusive; . = no result given; [ ] = dose if it differs, or a comment. Unless noted, calls follow the shape of the full dose curve.

SMILES	NS1 function inh	Pf growth 48h	SARS PLP yeast	Shiga toxin inh	CHX counter	Pf growth 96h
CCCCc1ccc(NC(=O)CN(C)CC(=O)Nc2ccccc2Cl)cc1	4%	?	-9%	-6	-1	?
CC(/C=N/NC(=O)Cc1cccs1)=C\c1ccccc1	-1%	77%	-14%	42*	60*	88%
Cc1[nH]ncc1-c1nc2ccccc2[nH]1	4%	-12%	1%	20	1	-18%
O=S(=O)(Nc1ccc(F)cc1)N1CCOCC1	?	8%	0%	4	34*	32%
COc1cc(C(=O)Nc2ccc(NC(=O)c3cccc(Cl)c3)nc2)cc(OC)c1OC	2%	2.6µM*	11%	29	4	74%
Cc1cc(O)c(C(C)C)cc1N=C1CSC(=O)N1	11%	47%	5%	44	-1	-11%
CC(=O)N1c2ccc(S(=O)(=O)N3CCC(C(=O)NC4CCC(C)CC4)CC3)cc2CC1C (centres undefined)	-16%	?	0%	-4	17	5.2µM*
COC(c1ccccc1)c1nnc(CCC(=O)NCCC(C)C)o1 (centres undefined)	0%	9%	-1%	-3	-1	-22%
NC(=O)CSc1nc2ccccc2c(=O)n1Cc1ccco1	19%	-8%	12%	1	-4	?
CCN(CC)CCNC(=O)c1ccc(NC(=O)c2cc(S(=O)(=O)N3CCCCC3)ccc2C)cc1	.	?	-2%	.	.	?
Cn1c(=O)c2c(nc(N3CCCCCC3)n2CC(O)COc2ccccc2)n(C)c1=O (centres undefined)	-33%	?	7%	-3	-1	-3%
CNC(=O)c1c(NC(=O)CS(=O)(=O)c2ccc(F)cc2)sc(C)c1C	.	2%	12%	.	.	3%
CCOC(=O)c1[nH]c2ccc(OC)cc2c1C	-14%	69%	0%	73*	29*	153%
CN(C)c1ccc(C(=O)/C=C/c2ccccc2)cc1	.	367%	-7%	105*	44*	354%
O=C(CCCC(=O)c1ccc(O)cc1)c1ccc(O)cc1	.	43%	7%	.	.	-16%
CCCCSCCCNC(=O)c1ccc2c(c1)N(CC)C(=O)c1ccccc1S2=O (centres undefined)	-1%	13µM*	1%	3	-1	5%
CCOC(=O)c1cnc2c(C)cccc2c1Nc1cccc(C(=O)O)c1	0%	-7%	-1%	10	4	21%
CC(Sc1nnc(-c2cccnc2)n1C)C(=O)N1CCOCC1 (centres undefined)	.	5%	1%	.	.	10%
COC(=O)[C@@]12CCCN1[C@H](c1ccc(-c3ccc(OC)cc3)cc1)[C@@H]1C(=O)N(C)C(=O)[C@@H]12	.	5.9µM*	-15%	.	.	9.3µM*
C1CCN2C[C@@H]3C[C@@H](CN4CCCC[C@H]34)[C@H]2C1	.	?	.	.	.	-5%[12.8 µM]
COc1ccc(C(=O)CCC(=O)Nc2cc(Cl)c(O)c(Cl)c2)cc1	7%	10%	0%	-7	-3	-3%
COc1ccc(-n2c(-c3ccc(Cl)cc3)c[n+]3c2CCc2ccccc2-3)cc1	.	1.9µM*	-1%	12	-1	?
CCN(CC)c1ccc(NC(=O)c2cc(OC)cc(OC)c2)c(C)c1	-1%	?	-10%	-10	-2	1%
CCOC(=O)/C=C/C(=O)OCC(=O)Nc1ccc(Cl)cn1	-157%	.	-22%	15	17	?
Cc1c(C(=O)N/N=C/c2cccs2)nnn1-c1nonc1N	-9%	22%	4%	52*	6	-5%
SMILES	NS1 function inh	Pf growth 48h	SARS PLP yeast	Shiga toxin inh	CHX counter	Pf growth 96h
CC(C)C[C@@]12C(=O)N(c3ccc(Br)cc3)C(=O)N1[C@H](c1ccc(Br)cc1)[C@@H]1C(=O)N(C(C)(C)C)C(=O)[C@@H]12	19%	-40%	5%	-8	-2	?
N#Cc1ccccc1OCC(=O)N1CCN(C(=O)c2ccco2)CC1	-9%	-2%	13%	-4	-4	-4%
COc1cccc(OC)c1C(=O)NC(=S)Nc1ccc2c(c1)C(=O)N(C)C2=O	5%	1.7µM*	15%	-6	-2	?
CCN1CCN(C2=NC(=O)/C(=C/c3ccc(C)o3)S2)CC1	0%	-2%	-1%	4	25	13µM*
O=C(Cn1c2ccccc2c(=O)c2cc([N+](=O)[O-])ccc21)Nc1ccccc1Cl	-15%	?	9%	19	9	9.3µM*
c1ccc(-n2nnc3ccccc32)nc1	-16%	57%	-5%	67*	26*	61%
Cc1cc(Nc2n[nH]c(N)c2C#N)ccc1F	2%	30%	-1%	18	7	21%
O=C(N[C@H]1CC1c1ccccc1)c1ccc([N+](=O)[O-])cc1 (some centres undefined)	-4%	92%	-4%	112*	46*	211%
CCOC(=O)N1CCC(NC(=O)c2cccc3c2C(=O)N(Cc2cccnc2)C3)CC1	-8%	-1%	5%	-12	-2	?
CCOC(=O)CSc1ccc(-c2nc3cc(C)c(C)cc3[nH]2)cn1	?	31%	4%	61*	55*	13%
O=S(=O)(c1ccc(Cl)cc1)c1cnc(-c2cccnc2)nc1-c1ccccc1	9%	?	4%	-15	-5	?
COc1cc(Cn2ccnc2)c(OC)cc1Cn1ccnc1	2%	9.3µM*	-2%	-27	-4	?
O=C(Nc1ccccc1N1CCCC1)c1ccc(Br)o1	-6%[9.22 µM]	-25%	-14%	21	9.2*	-12%
Cc1ccc(NC(=O)c2sc3nc[nH]c(=O)c3c2C)c(C)c1	-12%	73%	-6%	23	27*	?
Cn1ccnc1SCC(=O)c1cccc(C(F)(F)F)c1	1%	47%	-1%	72*	26*	2%
C/C(=N\Nc1ccc(C(=O)O)cc1)c1ccc2c(c1)Nc1ccccc1S2	1%	?	-4%	48*	69*	?
CCCOc1ccc(C(=O)NNC(=S)NC(=O)CC)cc1	-169%	?	-6%	-16	18	15µM*
Cc1cccc(NC(=O)Nc2ccc(F)cc2)n1	-3%	62%	-1%	63*	17	67%
CC(=O)c1sc(NC(=O)CSCc2c(C)noc2C)nc1-c1ccccc1	.	10µM*	-2%	.	.	?
CN(C(=O)CSc1nnc(-c2ccco2)n1Cc1ccccc1)C1CCS(=O)(=O)C1 (centres undefined)	.	-27%	-5%	.	.	-23%
Cc1ccc(-c2nnc(COC(=O)c3cccs3)o2)cc1	-46%	27%	?	80*	54*	12%
